± gives the uncertainty stated by the source. The full ranking holds about 9,900 compounds; the median of “viability index relative to DMSO control” is about 1, and the lowest 2% start at about 0.85. For the sample, the lowest values were picked, then their nearest neighbours and some compounds at random.
Tested on: Plasmodium falciparum NF54 stage V gametocytes
Assay: viability index relative to DMSO control (fraction); higher = less gametocyte killing
Settings: 2.5 µM, incubation time: 72 h
Method in brief: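 Gametocytes (P. falciparum NF54, stage V) were treated with compound at 2.5 µM for 72 hr at 37°C in low oxygen, in serum-free medium at 0.75% gametocytemia and 1.25% hematocrit. Counts of 20–70 µm2 red particles, taken from one field per well after MitoTracker Red CMXRos with saponin, were divided by the plate mean of solvent-only wells. This ratio is the viability index.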

[1] = library set: Broad Institute DOS
[2] = library set: Broad Institute Blood Stage

Structure (SMILES) | viability index [1] | viability index [2]
COc1ccccc1S(=O)(=O)N(C)C[C@@H]1Oc2cc(/C=C/c3ccccc3)ccc2S(=O)(=O)N([C@H](C)CO)C[C@H]1C | – | 0.808 ± 0.032
Cc1ccccc1-c1ccc([C@H]2[C@@H](CO)N3CCCCN(S(=O)(=O)Cc4ccccc4)C[C@@H]23)cc1 | 0.991 ± 0.063 | –
C[C@@H]1CN([C@@H](C)CO)C(=O)c2cccc(NS(C)(=O)=O)c2O[C@H]1CN(C)Cc1ccc(-c2ccccc2)cc1 | 1.01 ± 0.029 | –
COc1ccc(S(=O)(=O)Nc2ccc3c(c2)CC(=O)N([C@@H](C)CO)C[C@H](C)[C@H](CN(C)Cc2ccc(C(=O)Nc4ccccc4N)cc2)O3)cc1 | 0.993 ± 0.024 | –
C[C@H]1CN([C@@H](C)CO)C(=O)c2c(c3ccccc3n2C)-c2ccccc2CO[C@H]1CN(C)S(=O)(=O)c1ccc(F)cc1 | – | 0.929 ± 0.041
CC(C)NC(=O)N1Cc2cc(C(=O)NC3CCC3)nc(-c3cccc(-c4cncnc4)c3)c2[C@@H]1CCO | 1.01 ± 0.018 | –
CO[C@H](CN(C)S(=O)(=O)c1ccc(C)cc1)[C@H](C)CN(C(=O)Nc1ccccc1F)[C@@H](C)CO | 0.986 ± 0.025 | –
CN1CCN(C(=O)C[C@@H]2CC[C@H]3[C@H](COc4ccc(NC(=O)C5CCOCC5)cc4C(=O)N3C)O2)CC1 | 1.05 ± 0.029 | –
C[C@H]1CN([C@@H](C)CO)C(=O)c2ccccc2-c2ccccc2CO[C@@H]1CN(C)C(=O)[C@@H]1CCCN1C | 0.946 ± 0.043 | –
COCC(=O)N1CC(=O)N2[C@H](CO)[C@@H](c3ccc(-c4ccccc4F)cc3)[C@@H]2C1 | 1.07 ± 0.083 | –
O=C(C[C@H]1CC[C@@H]2[C@H](COC[C@H](O)CN2Cc2ccc3c(c2)OCO3)O1)N1CCCCC1 | 1.01 ± 0.072 | –
C[C@H](CO)N1C[C@H](C)[C@@H](CN(C)C(=O)Nc2cccc(Cl)c2Cl)OCc2ccccc2-c2ccccc2C1=O | 0.845 ± 0.043 | –
COc1cccc(C#Cc2ccc3c(c2)O[C@@H](CN(C)C(=O)CN2CCOCC2)[C@@H](C)CN([C@H](C)CO)S3(=O)=O)c1 | 0.966 ± 0.13 | –
C[C@@H]1CN([C@@H](C)CO)C(=O)Cc2cc(NC(=O)CCC(F)(F)F)ccc2O[C@@H]1CN(C)CC1CC1 | 1.04 ± 0.075 | –
C[C@@H]1CN([C@@H](C)CO)C(=O)CCCn2nncc2CO[C@H]1CN(C)S(=O)(=O)c1ccc(Oc2ccccc2)nc1 | 1 ± 0.074 | –
COc1cccc(S(=O)(=O)N[C@@H]2CC[C@H](CC(=O)NC3Cc4ccccc4C3)O[C@H]2CO)c1 | 0.907 ± 0.18 | –
CO[C@@H](CN(C)Cc1nccs1)[C@@H](C)CN([C@@H](C)CO)S(=O)(=O)c1ccc(F)cc1 | 1.04 ± 0.0028 | –
Cc1ccc(S(=O)(=O)N(C)C[C@@H]2OCc3ccccc3-c3c(n(C)c4ccccc34)C(=O)N([C@@H](C)CO)C[C@@H]2C)cc1 | – | 0.728 ± 0.062
C[C@@H]1COCn2nncc2CC[C@H](Cc2cccc(Cl)c2)C(=O)N1 | 1.09 ± 0.051 | –
C[C@@H]1CN([C@@H](C)CO)C(=O)c2ccccc2-c2ccccc2CO[C@@H]1CN(C)C(=O)Nc1cccc(Cl)c1Cl | 0.946 ± 0.053 | –
COc1ccc2c3c([nH]c2c1)[C@@H](CO)N(Cc1ccccc1)C[C@]31CCN(Cc2cncnc2)CC1 | 0.849 ± 0.064 | –
CC(C)(C)[S@@](=O)N1Cc2cc(C(=O)NC3CCC3)nc(-c3cccc(Br)c3)c2[C@H]1CCO | 0.994 ± 0.058 | –
N#Cc1cccc(-c2ccc3c(c2)[C@H]2[C@H](CCN2S(=O)(=O)c2ccc(F)cc2)[C@@H](CO)N3)c1 | 0.949 ± 0.023 | –
C[C@@H]1CN([C@@H](C)CO)C(=O)c2ccccc2-c2ccccc2CO[C@H]1CN(C)C(=O)c1cc(Cl)cc(Cl)c1 | 0.937 ± 0.19 | –

Structure (SMILES) | viability index [1] | viability index [2]
O=C(NCC[C@H]1CC[C@@H](NC(=O)c2ccncc2)[C@H](CO)O1)Nc1ccc(Cl)cc1 | 1.17 ± 0.023 | –
CCc1cnc(N2[C@H](C#N)[C@@H](c3ccc(-c4cccc(F)c4)cc3)[C@@H]2CO)s1 | 1.12 ± 0.11 | –
CNC(=O)C[C@@H]1CC[C@@H]2[C@H](COC[C@@H](O)CN2Cc2ccccc2F)O1 | 1.08 ± 0.086 | –
O=C(Nc1ccc(F)cc1)N1CC(=O)N2[C@H](CO)[C@H](c3ccc(C#Cc4cccnc4)cc3)[C@H]2C1 | 1.1 ± 0.086 | –
CCCC(=O)N1CC[C@@]2(CC1)CN(Cc1ccc(Cl)cc1)[C@H](CO)c1[nH]c3cc(OC)ccc3c21 | 0.873 ± 0.16 | –
O=C(C[C@@H]1CC[C@H](NC(=O)C2CC2)[C@H](CO)O1)Nc1ccccc1 | 0.916 ± 0.036 | –
COc1ccc2c3c([C@@H](CO)NC[C@]33CCN(Cc4ccc(cc4)-c4ccccn4)CC3)n(C)c2c1 | – | 0.946 ± 0.052
C[C@H]1CN([C@@H](C)CO)C(=O)c2cc(NS(=O)(=O)c3cn(C)cn3)ccc2O[C@@H]1CN(C)C(=O)Nc1cccc2ccccc12 | 0.954 ± 0.24 | –
COc1cccc(S(=O)(=O)N(C)C[C@H]2OCc3ccccc3-c3c(n(C)c4ccccc34)C(=O)N([C@@H](C)CO)C[C@@H]2C)c1 | 0.956 ± 0.013 | –
C[C@H](CO)N1C[C@H](C)[C@H](CN(C)S(=O)(=O)c2ccc(F)cc2)OCc2ccccc2-c2c(n(C)c3ccccc23)C1=O | – | 0.942 ± 0.045
C[C@H]1CN([C@@H](C)CO)C(=O)CCCn2nncc2CO[C@@H]1CN(C)Cc1ccccc1C(=O)O | 1.04 ± 0.031 | –
C/C=C/c1ccc([C@H]2[C@@H](CO)N(S(C)(=O)=O)[C@@H]2CN(C(C)=O)C(C)C)cc1 | 0.957 ± 0.06 | –
O=C(c1ccncc1)N1CC(=O)N2[C@H](C1)[C@@H](c1ccc(-c3cccnc3)cc1)[C@@H]2CO | – | 0.891 ± 0.059
COc1ccc(S(=O)(=O)N(C)C[C@@H]2Oc3c(NC(=O)c4nc5ccccc5s4)cccc3C(=O)N([C@H](C)CO)C[C@@H]2C)cc1 | 0.951 ± 0.047 | –
C[C@@H]1CN([C@H](C)CO)C(=O)c2cc(NC(=O)C3CCCCC3)ccc2O[C@@H](C)CCCCO[C@H]1CN(C)C(=O)CCC(F)(F)F | 1.05 ± 0.096 | –
Cc1noc(C)c1S(=O)(=O)N(C)C[C@@H]1OCCCC[C@@H](C)Oc2ccc(N(C)C)cc2C(=O)N([C@@H](C)CO)C[C@@H]1C | 1.08 ± 0.068 | –
C[C@@H]1CCn2nncc2COC[C@H]2CCCN2C1=O | 1.04 ± 0.058 | –
COCC(=O)Nc1ccc2c(c1)C(=O)N(C)[C@H]1CC[C@@H](CC(=O)NC3Cc4ccccc4C3)O[C@@H]1CO2 | 1.16 ± 0.13 | –
C[C@H]1CN([C@@H](C)CO)C(=O)c2cc(/C=C/c3ccccc3)cnc2O[C@@H]1CN(C)C(=O)C1CCCCC1 | – | 0.643 ± 0.072
O=C(C[C@H]1CC[C@H]2[C@@H](COC[C@@H](O)CN2Cc2nccs2)O1)NCc1ccccc1Cl | 1.1 ± 0.03 | –
COc1ccc2c3c([nH]c2c1)[C@@H](CO)N(C[C@]31CCN(Cc2ccccc2Cl)CC1)S(=O)(=O)c1cn(C)cn1 | 0.955 ± 0.018 | –
COc1ccc(S(=O)(=O)Nc2ccc3c(c2)CC(=O)N([C@H](C)CO)C[C@@H](C)[C@@H](CN(C)Cc2ccc(C(=O)Nc4ccccc4N)cc2)O3)cc1 | 0.956 ± 0.014 | –
CCC(=O)Nc1ccc2c(c1)C(=O)N(C)C[C@@H](OC)[C@@H](C)CN(Cc1nccs1)[C@H](C)CO2 | 1.16 ± 0.082 | –
OC[C@@H]1[C@@H](c2ccc(C#Cc3ccccc3F)cc2)[C@H]2CN(CC3CCOCC3)CCCCN12 | 0.852 ± 0.021 | –

Structure (SMILES) | viability index [1] | viability index [2]
C[C@H]1CN([C@@H](C)CO)C(=O)c2ccccc2-c2ccccc2CO[C@@H]1CN(C)Cc1ccccc1C(F)(F)F | 0.843 ± 0.028 | –
C[C@H]1CN([C@@H](C)CO)C(=O)c2cc(C#Cc3cccc(F)c3)cnc2O[C@@H]1CN(C)C(=O)C1CCCCC1 | – | 0.769 ± 0.073
O=C(c1ccccc1F)N1CC(=O)N2[C@H](C1)[C@@H](c1ccc(-c3ccc(F)cc3)cc1)[C@@H]2CO | – | 0.86 ± 0.04
COC(=O)C[C@@H]1CC[C@@H]2[C@@H](COc3ccc(NC(=O)c4ccc(C(F)(F)F)cc4)cc3C(=O)N2C)O1 | 1.13 ± 0.065 | –
O=C(c1ccccc1F)N1CC(=O)N2[C@H](CO)[C@H](c3ccc(-c4cccnc4)cc3)[C@H]2C1 | – | 0.742 ± 0.068
COc1ccc2c3c([C@H](CO)N(Cc4ccc5OCOc5c4)C[C@]33CN(C3)C(=O)c3ccc4OCOc4c3)n(C)c2c1 | – | 0.435 ± 0.088
CCC(=O)N1CC(=O)N2[C@H](CO)[C@H](c3ccc(C#CCC(C)C)cc3)[C@H]2C1 | 0.956 ± 0.046 | –
C[C@H]1CN([C@@H](C)CO)C(=O)c2cc(NC(=O)Nc3cccc4ccccc34)ccc2O[C@@H]1CN(C)S(=O)(=O)c1cccs1 | 1.06 ± 0.026 | –
CNC[C@H]1Oc2c(NS(=O)(=O)c3ccc(Cl)cc3)cccc2C(=O)N([C@@H](C)CO)C[C@H]1C | 1.01 ± 0.034 | –
COc1ccc2c3c([nH]c2c1)[C@@H](CO)N(Cc1cc(OC)cc(OC)c1)C[C@]31CN(C1)C(=O)Nc1c(C)noc1C | 0.974 ± 0.12 | –
Cc1ccc(S(=O)(=O)N(C)C[C@@H]2Oc3cc(C#CC4CCCC4)ccc3S(=O)(=O)N([C@@H](C)CO)C[C@@H]2C)cc1 | 0.837 ± 0.055 | –
O=C(Nc1ccccc1F)N1CC(=O)N2[C@@H](CO)[C@H](c3ccc(-c4cccnc4)cc3)[C@@H]2C1 | 1.08 ± 0.028 | –
COc1cccc(S(=O)(=O)N2CC[C@H]3[C@H](CO)Nc4ccc(C#Cc5cccnc5)cc4[C@H]32)c1 | 1.11 ± 0.082 | –
O=C(c1cnccn1)N1C[C@@H]2N[C@H](C1)[C@@H]2c1ccc(/C=C/c2ccccc2)cc1 | 1.05 ± 0.026 | –
COc1ccc(NC(=O)N(C)C[C@H]2Oc3c(NC(=O)Nc4ccccc4)cccc3C(=O)N([C@@H](C)CO)C[C@H]2C)cc1 | – | 0.724 ± 0.05
COc1ccc2c3c([C@H](CO)N(CC4CCOCC4)C[C@]33CN(Cc4nccs4)C3)n(C)c2c1 | 1.08 ± 0.019 | –
COc1ccc2c3c([nH]c2c1)[C@H](CO)N(Cc1nccs1)C[C@]31CCN(Cc2cccnc2)CC1 | 0.946 ± 0.081 | –
COc1ccc(-c2ccc3c(c2)[C@@H]2[C@@H](CCN2C(=O)c2cccc(F)c2)[C@H](CO)N3)cc1 | 0.848 ± 0.042 | –
O=C(C1CCCCC1)N1[C@H](CO)[C@@H](c2ccccc2)C12CN(Cc1cccc(Cl)c1)C2 | – | 0.748 ± 0.048
O=C(CN1CCOCC1)N[C@H]1CC[C@H](CCn2cc(C3CC3)nn2)O[C@@H]1CO | 1.16 ± 0.021 | –
C[C@@H]1CCCCO[C@H](CN(C)Cc2ccc(C(=O)O)cc2)[C@@H](C)CN([C@@H](C)CO)C(=O)c2cc(N(C)C)ccc2O1 | 1.07 ± 0.11 | –
C[C@@H]1CN([C@H](C)CO)C(=O)c2cccc(NC(=O)NC3CCCCC3)c2O[C@H]1CN(C)Cc1ccc(C(F)(F)F)cc1 | 1.01 ± 0.083 | –

From the supplement of paper PMC4723716
